# Results filed as inconclusive are left out. Entries that show only a call come without a potency. The source made the active and inactive calls. Calls follow the shape of the dose curve; as a rule, active = well fitted activation curve with a large enough effect; inconclusive = small, poorly fitted or top-dose-only effect, or effect the other way; inactive = flat fitted curve, though single readings scatter.
# Molecular target: Pyruvate kinase PKLR (Homo sapiens) (UniProt P30613)
# Assay: Secondary assay for Activators of Human Reticulocyte Pyruvate Kinase
# Conditions: purified hPK-R, LDH-coupled NADH fluorescence kinetic; series mostly up to 57.5 µM
# From the text: Confirmatory assay NIH Chemical Genomics Center [NCGC] Wael M. Rabeh, Lyudmila Nedyalkova and Hee-Wan Park [Structural Genomics Consortium, 100 College St. Toronto, Ontario, Canada] NCGC Assay Overview: Human pyruvate kinase reticulocyte (hPK-R) enzyme was supplied as a highly purified (>95% pure) preparation from Structural Genomics Consortium in Toronto (Ontario, Canada) and a secondary assay was used to evaluate compounds. This assay couples the formation of pyruvate from hPK-R using lactate dehydrogenase (LDH) and NADH. The depletion of NADH is followed in a fluorescent-based kinetic assay that follows the formation of pyruvate to lactate, as catalyzed LDH. Pyruvate kinase substrates, PEP and ADP, were present in the assay at 0.1 mM and 4 mM respectively. In this kinetic assay initial rates were determined by following the fluorescence of NADH depletion.
# NCGC Assay Protocol Summary: Three uL of substrate mix (final concentration, 50 mM Tris-Cl pH 8.0, 200 mM KCl, 15 mM MgCl2, 0.1 mM PEP, 4.0 mM ADP, and 0.2 mM NADH) was dispensed into black-solid 1536 well plates. 23 nL of compounds were delivered by a pin tool and 1 uL of enzyme mix (final concentrations, 10 nM hPK-R and 1 uM of LDH) was added. Plates were immediately placed in ViewLux (Perkin Elmer) and NADH fluorescence was determined at 30 second exposure intervals for between 3 and 6 minutes. Data were normalized to the uninhibited and EC100 activation using known activators such as fructose-bis-phosphate.
# Sequence of Pyruvate kinase PKLR (Homo sapiens) (P30613 whole entry, looked up): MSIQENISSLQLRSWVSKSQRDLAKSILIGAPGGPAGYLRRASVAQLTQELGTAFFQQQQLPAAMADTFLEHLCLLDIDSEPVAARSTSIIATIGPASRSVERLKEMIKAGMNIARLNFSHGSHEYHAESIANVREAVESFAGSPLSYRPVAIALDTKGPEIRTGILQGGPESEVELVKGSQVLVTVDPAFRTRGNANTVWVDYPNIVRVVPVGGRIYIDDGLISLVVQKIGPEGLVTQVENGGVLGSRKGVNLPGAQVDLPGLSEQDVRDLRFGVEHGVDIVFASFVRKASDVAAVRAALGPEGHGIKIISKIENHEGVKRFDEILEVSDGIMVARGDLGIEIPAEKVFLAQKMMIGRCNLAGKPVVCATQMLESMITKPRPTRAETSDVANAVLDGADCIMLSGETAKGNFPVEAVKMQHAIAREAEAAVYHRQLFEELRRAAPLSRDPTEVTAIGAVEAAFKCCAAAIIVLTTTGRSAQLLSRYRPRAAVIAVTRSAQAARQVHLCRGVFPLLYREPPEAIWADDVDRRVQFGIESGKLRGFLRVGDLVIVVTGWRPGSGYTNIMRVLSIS
row,SMILES,Potency
1,COc1ccc(Cn2ncc3c4sc(C)cc4n(C)c3c2=O)cc1,631 nM (active)
2,O=C(c1ccc2c(c1)OCCO2)N1CCN(S(=O)(=O)c2c(F)cccc2F)CC1,inactive
3,C[C@H]1CN(S(=O)(=O)c2c(F)cccc2F)CCN1S(=O)(=O)c1ccc2c(c1)OCCO2,inactive
4,COc1ccc(S(=O)(=O)N2CCN(S(=O)(=O)c3ccc(OC)cc3)CC2)cc1,inactive
5,O=C(c1c(F)cccc1F)N1CCN(S(=O)(=O)c2ccc3c(c2)OCCO3)CC1,inactive
6,C[C@@H]1CN(S(=O)(=O)c2ccc3c(c2)OCCO3)CCN1S(=O)(=O)c1c(F)cccc1F,inactive
7,CCc1cc2c(s1)c1cnn(Cc3ccccc3F)c(=O)c1n2C,5620 nM (active)
8,C[C@H]1CN(S(=O)(=O)c2ccc3c(c2)OCCO3)CCN1S(=O)(=O)c1c(F)cccc1F,inactive
9,O=S(=O)(c1ccc2c(c1)OCCO2)N1CCN(S(=O)(=O)c2c(F)ccc(O)c2F)CC1,inactive
10,CC(C)c1cc2c(s1)c1cnn(Cc3ccccc3F)c(=O)c1n2C,4470 nM (active)
11,CSc1cc2c(s1)c1cnn(Cc3ccccc3F)c(=O)c1n2C,708 nM (active)
12,O=S(=O)(c1cccc(F)c1)N1CCN(S(=O)(=O)c2ccc3c(c2)OCCO3)CC1,inactive
13,Cn1c2cc(S(C)=O)sc2c2cnn(Cc3ccccc3F)c(=O)c21 (stereo unspecified),1120 nM (active)
14,O=S(=O)(c1ccc2ccccc2c1)N1CCN(S(=O)(=O)c2c(F)cccc2F)CC1,inactive
15,Cc1cc2c(s1)c1cnn(Cc3c(F)c(F)cc(F)c3F)c(=O)c1n2C,inactive
16,Cn1c2ccsc2c2cnn(Cc3ccccc3F)c(=O)c21,14100 nM (active)
17,O=S(=O)(c1c(F)cccc1F)N1CCN(S(=O)(=O)c2c(F)cccc2F)CC1,inactive
18,O=S(=O)(c1ccc2c(c1)OCO2)N1CCN(S(=O)(=O)c2c(F)cccc2F)CC1,inactive
19,O=S(=O)(c1ccc2c(c1)OCCO2)N1CCN(S(=O)(=O)c2ccc3c(c2)OCCO3)CC1,inactive
20,CC(=O)c1cc2c(s1)c1cnn(Cc3ccccc3F)c(=O)c1n2C,631 nM (active)
21,Cn1c2cc(C#N)sc2c2cnn(Cc3ccccc3F)c(=O)c21,inactive
22,O=S(=O)(c1ccc2c(c1)OCCO2)N1CCN(S(=O)(=O)c2c(F)cccc2F)CC1,inactive
23,CCCCCn1ncc2c3sc(C)cc3n(C)c2c1=O,inactive
24,Cn1c2cc(C=O)sc2c2cnn(Cc3ccccc3F)c(=O)c21,398 nM (active)
25,O=S(=O)(NC1CCC(NS(=O)(=O)c2c(F)cccc2F)CC1)c1ccc2c(c1)OCCO2 (stereo unspecified),inactive
26,O=S(=O)(c1ccc(Cl)cc1)N1CCN(S(=O)(=O)c2ccc3c(c2)OCCO3)CC1,inactive

# Reference: PubChem BioAssay AID1543 (National Center for Advancing Translational Sciences (NCATS), 2009)
